This is one part of a sample in which hits are shown more often than they occur.
Dicer processing – inhibitors of human Dicer processing of pre-microRNA | cat-ELCCA pre-miR-21 Dicer processing, chemiluminescence; hits give high values | z-score at 25 µM | 6% of 47,000 active | AID 1347074; in the data active = z-score above about 3, passing the limit was not always enough;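 also: higher signal means more uncleaved substrate so more Dicer inhibition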
Target sequence (Q9UPY3 whole entry, looked up): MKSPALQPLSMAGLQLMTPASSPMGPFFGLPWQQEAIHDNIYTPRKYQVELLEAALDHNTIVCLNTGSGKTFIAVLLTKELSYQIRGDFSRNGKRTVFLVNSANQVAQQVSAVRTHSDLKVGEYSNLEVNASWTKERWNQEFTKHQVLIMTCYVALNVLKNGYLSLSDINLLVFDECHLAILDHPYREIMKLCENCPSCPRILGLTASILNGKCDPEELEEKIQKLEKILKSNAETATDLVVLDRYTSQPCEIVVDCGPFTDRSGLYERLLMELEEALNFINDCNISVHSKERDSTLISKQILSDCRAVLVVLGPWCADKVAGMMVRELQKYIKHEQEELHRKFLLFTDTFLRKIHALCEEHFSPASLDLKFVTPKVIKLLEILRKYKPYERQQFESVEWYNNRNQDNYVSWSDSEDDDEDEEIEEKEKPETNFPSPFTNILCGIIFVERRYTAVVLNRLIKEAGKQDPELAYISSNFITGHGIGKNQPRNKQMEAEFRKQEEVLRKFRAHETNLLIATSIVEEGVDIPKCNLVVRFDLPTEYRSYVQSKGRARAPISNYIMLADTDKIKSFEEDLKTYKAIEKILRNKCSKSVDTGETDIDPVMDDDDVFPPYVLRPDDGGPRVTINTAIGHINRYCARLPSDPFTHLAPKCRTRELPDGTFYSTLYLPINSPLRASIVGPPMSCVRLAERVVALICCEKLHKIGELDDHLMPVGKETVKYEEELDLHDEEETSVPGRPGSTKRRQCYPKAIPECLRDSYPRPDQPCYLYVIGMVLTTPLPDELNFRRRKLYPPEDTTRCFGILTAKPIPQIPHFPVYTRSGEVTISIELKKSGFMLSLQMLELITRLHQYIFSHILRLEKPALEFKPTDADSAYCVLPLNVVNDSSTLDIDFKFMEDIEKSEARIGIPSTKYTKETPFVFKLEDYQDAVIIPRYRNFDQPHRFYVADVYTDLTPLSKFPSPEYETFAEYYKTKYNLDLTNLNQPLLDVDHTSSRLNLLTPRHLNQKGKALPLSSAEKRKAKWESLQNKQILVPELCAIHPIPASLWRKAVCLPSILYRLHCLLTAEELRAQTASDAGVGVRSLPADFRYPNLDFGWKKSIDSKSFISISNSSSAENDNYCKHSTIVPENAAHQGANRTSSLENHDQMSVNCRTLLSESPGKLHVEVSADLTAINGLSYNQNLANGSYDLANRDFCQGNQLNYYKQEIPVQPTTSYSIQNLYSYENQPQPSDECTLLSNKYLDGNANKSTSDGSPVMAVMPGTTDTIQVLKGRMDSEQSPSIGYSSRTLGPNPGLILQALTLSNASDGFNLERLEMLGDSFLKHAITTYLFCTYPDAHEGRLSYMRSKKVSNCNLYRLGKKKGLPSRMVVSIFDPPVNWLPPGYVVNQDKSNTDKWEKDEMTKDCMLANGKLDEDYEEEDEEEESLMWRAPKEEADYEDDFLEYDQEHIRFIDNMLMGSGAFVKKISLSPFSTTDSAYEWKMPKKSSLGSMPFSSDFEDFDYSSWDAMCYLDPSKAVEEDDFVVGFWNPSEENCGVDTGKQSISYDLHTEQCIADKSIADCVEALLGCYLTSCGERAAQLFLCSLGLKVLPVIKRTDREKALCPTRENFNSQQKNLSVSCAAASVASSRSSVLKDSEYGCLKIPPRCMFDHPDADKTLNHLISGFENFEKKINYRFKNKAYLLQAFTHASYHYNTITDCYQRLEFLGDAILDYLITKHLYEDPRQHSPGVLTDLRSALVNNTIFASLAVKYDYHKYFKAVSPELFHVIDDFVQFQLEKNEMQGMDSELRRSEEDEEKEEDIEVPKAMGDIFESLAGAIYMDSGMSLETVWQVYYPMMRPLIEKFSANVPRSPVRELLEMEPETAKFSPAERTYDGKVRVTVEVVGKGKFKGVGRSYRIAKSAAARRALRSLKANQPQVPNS
Numbers stand for hits; n = inactive; ! = a repeat was not active.

SMILES	Dicer processing
O=C(NNS(=O)(=O)c1cc(C(F)(F)F)cc(C(F)(F)F)c1)c1cc(C(F)(F)F)ccc1Cl	n
O=C(c1cc(-c2ccc3c(c2)OCO3)nc2ccccc12)N1CCN(Cc2ccc3c(c2)OCO3)CC1	n
Cc1ccc(Sc2cc(N3CCOCC3)c(C)cc2[N+](=O)[O-])cc1	n
O=C(CSc1nc2ccccc2nc1N1CCOCC1)Nc1ccccc1F	n
N[C@@H](Cc1ccccc1)c1nnc(SCc2cccc3ccccc23)o1	n
Cc1ccnc(NC(c2ccccc2F)c2ccc3cccnc3c2O)c1 (centres undefined)	n
COc1ccc2c(c1)c(=O)oc1c(C)c(OC(C(=O)O)c3ccccc3)ccc12 (centres undefined)	n
CSc1ncc(S(=O)(=O)Cc2cccs2)c(N)n1	n
O=C1Nc2ccc(Br)cc2C12OCCO2	n
COc1cc(C2C3=C(CCCC3=O)NC3=C2C(=O)CCC3)ccc1OCc1cccc(F)c1	n
CN(C)c1ccc(C(O)C(=O)c2ccccc2)cc1 (centres undefined)	n
CC(C)(CC(=O)O)CC(=O)N1CCN(S(=O)(=O)c2cc(Cl)cc(Cl)c2)CC1	n
CCOC(=O)Cn1nnc2sc3c(c2c1=O)CCCC3	n
CSc1sc(C(=O)NNC(C)=O)c2c1C=CCC2	n
CCC(=O)[C@@]1(C)[C@H](C)C[C@H]2[C@@H]3CCC4=CC(=O)C=C[C@]4(C)[C@H]3[C@@H](O)C[C@@]21C	n
CC(C)(CO)NC(=O)c1cccc(C(=O)NC(C)(C)CO)c1F	n
O=C(O)c1cccnc1Oc1ccccc1	n
COc1ccc(NC(=O)c2cc3n(n2)C(C(F)(F)F)CC(c2ccco2)N3)cc1 (centres undefined)	n
COc1ccc(-c2nnc3c4cnn(-c5ccccc5)c4ncn23)cc1	n
CCCCC(=O)N1c2ccccc2NC2=C(C(=O)CCC2)C1c1ccco1 (centres undefined)	n
Cn1nc(CC(=O)Nc2nnc(SCCC(=O)Nc3ccccc3)s2)c2ccccc2c1=O	n
CC[N+](CC)(CC)CCOc1ccc(/C=C/c2ccccc2)cc1	n
COc1ccc(NC(=O)N2c3cc(C)c(C)cc3C(C)=CC2(C)C)cc1OC	n
Cc1ccc(S(=O)(=O)Nc2ncccc2OCc2ccc(Cl)c(Cl)c2)cc1	n
CCn1c(NCc2cc(OC)ccc2OC)nc2ccccc21	n
SMILES	Dicer processing
CC(=O)/C(N=Nc1ccccc1Oc1ccc(Cl)cc1Cl)=C(\C)O	n
CCOC(=O)CSc1nc(SCC(=O)OCC)c2c3c(sc2n1)CCC3	n
CCOc1cc(C(F)(F)F)c(C(=O)N(CC)c2ccc(Cl)cc2)cn1	n
CC(C)(C)NC(=O)NC(=O)c1ccc(Oc2ccc(C(F)(F)F)cc2[N+](=O)[O-])cc1	3.76
CC1(C)CC(=O)C=C(SCc2cccc(Cl)c2)S1	4.5
Cc1cc(Sc2nnc(N)s2)c2ccccc2n1	n
COc1ccc(C2CC(=O)C3=C(C2)Nc2ccccc2NC3c2ccc(SC)cc2)cc1OC (centres undefined)	5.2
CCOC(=O)N1CCC(N2CCN(S(C)(=O)=O)CC2)CC1	5.04
NC(=O)c1c(NC(=O)c2ccc(S(=O)(=O)N3CCCC3)cc2)sc2c1CCCC2	3.37
CCOC(=O)/C(C)=N/Nc1ccc(F)cc1	n
O=C(O)c1cccc2cccc(S(=O)c3ccccc3CO)c12 (centres undefined)	n
CCOC(=O)c1c[nH]c2c([N+](=O)[O-])cccc2c1=O	n
CC1CN(S(=O)(=O)c2ccc(Cl)cc2)CCN1S(=O)(=O)c1ccc(Cl)cc1 (centres undefined)	n
Clc1ccccc1/C=N/Nc1nc(-c2ccccc2)cs1	n
CC1(C)O[C@@H]2[C@@H](CO[C@@]3(COS(N)(=O)=O)OC(C)(C)O[C@@H]23)O1	n
Nc1nnc(SCCCCOC2CCCCO2)s1 (centres undefined)	n
CC(=O)c1csc(Nc2ccc(Cl)cc2)n1	n
Cc1c(N)ccc2[nH]c(-c3ccc(N)cc3)nc12	6.3
COc1ccc(C2CC(=O)C3=C(C2)Nc2ccccc2NC3c2ccc(OC)c(O)c2)cc1 (centres undefined)	n
Clc1ccc(Nc2nc(-c3ccncc3)cs2)cc1	5.61
Clc1ccc(Sc2c(-c3ccccc3)nc3sccn23)cc1	n
CC(=O)Oc1ccc(C2C(C(=O)OCC(C)C)=C(C)NC3=C2C(=O)CC(c2cccs2)C3)cc1 (centres undefined)	n
Cc1ncc(S(=O)(=O)Cc2cccs2)c(N)n1	5.2
O=C1c2oc3ccc(Br)cc3c(=O)c2C(c2ccc(O)cc2)N1Cc1ccc(F)cc1 (centres undefined)	n
COc1ccc(-c2nnc(SCc3cccc4ccccc34)o2)c(OC)c1	227
SMILES	Dicer processing
CC(CCc1ccc(O)cc1)NCCc1ccc(O)c(O)c1 (centres undefined)	6.96!
CC(C)[C@H](N)c1nnc(SCC(=O)c2ccc(Cl)cc2)o1	n
COc1cccc(C2C(C(=O)OC(C)C)=C(C)NC3=C2C(=O)CC(c2cccs2)C3)c1OC (centres undefined)	n
C=CCn1c2ccc(C)cc2c2nc3ccccc3nc21	n
CCOC(=O)c1c(Cl)c(C(C)(C)C)nc(Sc2ccc(C)cc2)c1C#N	n
O=C(O)c1ccc(NS(=O)(=O)c2ccc3c4c(cccc24)C(=O)S3)cc1	n
COc1ccc(C2C(C(=O)c3cccs3)=C(O)C(=O)N2CCCN(C)C)cc1 (centres undefined)	n
Cc1cc2c3c(c1)c(OCc1ccc(F)cc1)c(-c1ccccc1)c(=O)n3CCC2	n
Cn1c2c(c(=O)[nH]c1=O)C(c1ccccc1)C1=C(N2)c2ccccc2C1=O (centres undefined)	3
OCC1O[C@H]([S-])[C@@H](O)C(O)[C@@H]1O.[Au+] (some centres undefined)	n
O=C(O)CCSc1nc2ccccc2n1-c1ccccc1	n
O=S(=O)(NCCCN1CCN(Cc2ccccc2)CC1)c1cccc(Cl)c1Cl	n
O=C1C(=O)N(CCCN2CCOCC2)C(c2ccccc2)/C1=C(\O)c1ccccc1 (centres undefined)	n
Cc1ccc(-c2csc3nnc(C(F)(F)F)n23)cc1	n
CCCCc1ccc(NC(=O)COc2cc(C)c3c(c2)OC(C)(C)CC3=O)c(C)c1	n
O=C(NCCN1CCOCC1)c1cc2nc(-c3ccc(Br)cc3)cc(C(F)(F)F)n2n1	n
S=C(Nc1ccc(C2CC2(Cl)Cl)cc1)Nc1ccc(Cl)cc1Cl (centres undefined)	n
Cc1nc2cc(-c3ccccc3)nn2c(C)c1Sc1nccc(-c2cccnc2)n1	n
CC(C)(C)NC(=O)c1nn2c(c1Br)NC(c1ccccc1)CC2C(F)(F)F (centres undefined)	n
Cc1nccn1CC(=O)N1c2ccccc2Sc2ccccc21	5.53
CC(C)c1nnc(NC(=O)CSc2nc3ccccc3[nH]2)s1	n
Nc1nc(SCC(=O)c2ccc(Cl)cc2)nc2sc3c(c12)CCCCC3	n
O=C(O)c1cccc2c1NC(c1ccc(Br)cc1)C1CC=CC21 (centres undefined)	n
O=C(O)CCCc1ccc2ccc3cccc4ccc1c2c34	4
COc1ccccc1C1C(C(=O)OCC(C)C)=C(C)NC2=C1C(=O)CC(c1ccccc1)C2 (centres undefined)	5
CN(C(=O)c1ccc2c(c1)CCO2)C(C)(C)C	n
Clc1ccc(C2=NN3COc4ccccc4C3C2)cc1 (centres undefined)	n
CCN1/C(=C/C=C/c2sc3cc(NC(C)=O)ccc3[n+]2CC)Sc2cc(NC(C)=O)ccc21	n
